Results published in PubChem BioAssay AID2762 (National Center for Advancing Translational Sciences (NCATS), 2010).
Results filed as inconclusive are left out. The source made the active and inactive calls. The call rests on the fitted dose curve; in most records, active means well fitted inhibition curve with a large enough effect; inconclusive means small, poorly fitted or top-dose-only effect, or effect the other way; inactive means no such curve, though single readings can be large or run the other way.

molecular target: Nuclear receptor ROR-gamma (Mus musculus) (UniProt P51450); assay: Concentration response confirmation assay for inhibitors of ROR gamma transcriptional activity; details: Drosophila S2 Gal4-RORgamma UAS-luciferase, 20 h; series mostly up to 46.1 µM
Description: NIH Molecular Libraries Probe Production Network [MLPCN] NIH Chemical Genomics Center [NCGC] MLPCN Grant: R03 DA026211-01 Assay Provider: Dan Littman, New York University Assay Overview: The retinoic acid-related orphan receptor (ROR) gamma is a transcription factor that has a central role in the differentiation of Th17 cells, a subset of T helper cells that secrete the inflammatory cytokines IL-17, IL-17F, and IL-22. Th17 cells have been implicated in graft versus host disease, autoimmune disease and asthma. ROR gamma is induced in naive T helper cells in the presence of TGF-beta combined with IL-6, IL-21, or IL-23, and thereafter directs the expression of the Th17 lineage cytokines. To study the mechanism of action of ROR gamma, an insect cell-based assay was screened. This Drosophila Schneider cell line was stably transfected with two vectors: a gene expressing a fusion of the Gal4 DNA binding domain and ROR gamma transactivation domain under the control of the metallothionine promoter and a Photinus luciferase reporter regulated by the Gal4 binding site enhancer, UAS. […] Small molecule inhibitors of ROR gamma activity are detected by a decrease in luciferase reporter activity.
Assay Protocol Summary: For screening, 600 cells in 4 uL/well were dispensed into white solid 1536-well plates (Grenier) using a solenoid-based dispenser. Following transfer of 23 nL compound or DMSO vehicle by a pin tool, the plates were incubated 1 hr at ambient temperature, and 1 uL/well copper sulfate (700 uM final concentration) was added. The plates were centrifuged 15 s at 1000 RPM and incubated 20 hr at ambient temperature. After addition of 1.5 uL Photinus luciferase detection reagent, the plates were incubated 10 min at ambient temperature and then read by an ViewLux (Perkin Elmer) to detect luminescence. Keywords: NIH Roadmap, MLPCN, MLI, MLSMR, qHTS, NCGC, qHTS, nuclear hormone receptor, retinoic acid-related orphan receptor, ROR gamma

Chain of Nuclear receptor ROR-gamma (Mus musculus) (P51450 whole entry, looked up, the tested form may be a part): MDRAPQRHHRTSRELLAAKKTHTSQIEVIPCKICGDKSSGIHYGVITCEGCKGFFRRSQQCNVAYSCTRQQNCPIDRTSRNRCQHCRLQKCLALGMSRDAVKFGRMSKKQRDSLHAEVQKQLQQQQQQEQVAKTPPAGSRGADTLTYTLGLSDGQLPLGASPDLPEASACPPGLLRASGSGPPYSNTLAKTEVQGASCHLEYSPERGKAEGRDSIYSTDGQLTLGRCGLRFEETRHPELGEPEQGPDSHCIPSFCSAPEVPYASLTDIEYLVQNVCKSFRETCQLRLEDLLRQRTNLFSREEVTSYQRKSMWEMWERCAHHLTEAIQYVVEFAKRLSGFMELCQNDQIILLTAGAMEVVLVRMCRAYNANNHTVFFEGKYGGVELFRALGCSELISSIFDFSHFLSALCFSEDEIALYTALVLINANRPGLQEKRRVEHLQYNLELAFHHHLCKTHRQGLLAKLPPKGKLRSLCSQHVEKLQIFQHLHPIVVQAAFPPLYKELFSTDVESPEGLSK

| SMILES | Potency |
| --- | --- |
| CCN(CC(=O)NCCc1ccc(Cl)cc1)Cc1nc2ccccc2c(=O)[nH]1 | 12.5 µM (active) |
| O=c1oc2c3c(nn2c2ccccc12)CCCC3 | inactive |
| Cc1cc(NC(=O)CN2CCOCC2)n(-c2nc3ccccc3s2)n1 | 15.8 µM (active) |
| N=C1S/C(=C\c2ccco2)C(=O)N1c1nccs1 | 0.141 µM (active) |
| O=C1NC2=C(C(=O)CCC2)C(c2ccccc2)N1 (stereo not given) | inactive |
| Cc1cccc(-c2nc3cc(NC(=O)C4CCCO4)ccc3o2)c1 (stereo not given) | 0.396 µM (active) |
| CCN(CC(=O)Nc1ccc2c(c1)CCC2)Cc1nc2ccccc2c(=O)[nH]1 | 8.88 µM (active) |
| S=c1[nH]nc(-c2ccc(Br)cc2)n1-c1ccc2c(c1)OCCO2 | 1.58 µM (active) |
| CC(=O)c1cccc(N(CC(=O)Nc2ccccc2C(=O)N2CCCC2)S(C)(=O)=O)c1 | inactive |
| CC(C)(C)S(=O)(=O)c1cnc2c(-c3ccc(Cl)cc3)cnn2c1N | 4.45 µM (active) |
| S=c1[nH]c(-c2ccc(Br)cc2)cn1CCc1ccccc1 | 9.96 µM (active) |
| O=C(/C=C/c1ccc(S(=O)(=O)N2CCOCC2)cc1)NC(=S)Nc1ccc(N2CCOCC2)cc1 | 9.96 µM (active) |
| Cc1cc(NC(=S)NC(=O)/C=C/c2ccc(S(=O)(=O)N3CCOCC3)cc2)ccc1Br | 7.05 µM (active) |
| COc1ccc(/C=C/C(=O)NC(=S)NCC2CCCO2)cc1 (stereo not given) | 11.2 µM (active) |
| COc1ccc(C(=O)/C=C/c2ccc(OC)cc2OC)c(O)c1 | 0.888 µM (active) |
| COc1ccc2oc(=O)c(C(=O)Nc3ccccc3C)cc2c1 | 1.25 µM (active) |
| Cc1ccc(-c2n[nH]c(=S)n2/N=C/C=C\c2ccccc2[N+](=O)[O-])cc1 | inactive |
| CC(C)(C)S(=O)(=O)c1cnc2c(-c3ccc(F)cc3)cnn2c1N | 11.2 µM (active) |
| Cc1ccc(C)c(/C=N/n2cc(-c3ccccc3)[nH]c2=S)c1 | 0.791 µM (active) |
| O=[N+]([O-])c1ccccc1/C=C/C=N/n1c(-c2ccc(Cl)cc2)n[nH]c1=S | inactive |

| SMILES | Potency |
| --- | --- |
| O=C(NCC1CCCO1)C(C(=O)c1ccccc1)n1ccccc1=O (stereo not given) | inactive |
| O=c1c2cc(Br)ccc2[nH]c(=S)n1Cc1cccnc1 | 11.2 µM (active) |
| O=C(COc1ccccc1Cl)NCCCN1CCOCC1 | inactive |
| COC(=O)c1ccc(OCC(=O)c2ccc(O)cc2O)cc1 | 0.125 µM (active) |
| CCOC(=O)c1sc(NC(=O)c2sc(C)nc2C)nc1C | inactive |
| CCOC(=O)c1sc(NC(=O)c2ccc(S(=O)(=O)N(C)C)cc2)nc1C | 0.0791 µM (active) |
| CCOc1ncccc1C(=O)OCC(=O)Nc1ccc(-c2nc3ccc(C)cc3s2)cc1 | 0.396 µM (active) |
| CN(Cc1nc2ccccc2c(=O)[nH]1)Cc1nc2ccsc2c(=O)[nH]1 | 1.41 µM (active) |
| O=C1CC(c2ccc(F)cc2)CC(O)=C1C1NCCc2ccccc21 (stereo not given) | inactive |
| CC(C)CC(=O)NS(=O)(=O)c1ccc(N)cc1 | inactive |
| O=C(O)c1ccc(/C=N/n2cc(-c3ccccc3)[nH]c2=S)cc1 | inactive |
| CCC(C)[C@H](NC(=O)NCc1ccco1)C(=O)O (stereo not given in full) | inactive |
| Oc1ccccc1-c1cc(-c2ccc3c(c2)OCCO3)n[nH]1 | 11.2 µM (active) |
| S=c1nc(COc2ccccc2)[nH]c2ccccc12 | 6.28 µM (active) |
| COc1ccc(OCC(=O)NNc2nc3ccccc3s2)cc1 | 14.1 µM (active) |
| CCOc1ccc2nc(NC(=O)c3cnccn3)sc2c1 | 3.15 µM (active) |
| O=C(Cn1c(=O)oc2ccc(Cl)cc21)Nc1ccon1 | inactive |
| CCN1CCCc2cc(CN(CCN3CCOCC3)C(=S)Nc3ccccc3C)ccc21 | 9.96 µM (active) |
| CNc1cc(C(F)(F)F)nc(-c2ccccn2)n1 | 3.97 µM (active) |
| Cc1nn(-c2cc(C)c3ccccc3n2)c2c1C1C(C2)C1(C)C (stereo not given) | 6.28 µM (active) |
